Assay outcomes: PubChem, National Center for Advancing Translational Sciences (NCATS)
TRb SRC2 PPI: qHTS for Inhibitors of the Interaction of Thyroid Hormone Receptor and Steroid Receptor Coregulator 2; Potency, µM (highest dose often 106 µM), inactives show at the top dose activity change, negative = inhibition, hits mostly inhibitors; 280,000 compounds, 0.065% hits; Thyroid hormone receptor beta (Homo sapiens), P10828; TRbeta-SRC2 peptide binding, fluorescence polarization; receptor liganded with 1 µM T3;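 note: potency is the fitted concentration of half-maximal effect; plate controls were bound peptide for no effect and peptide without receptor for full effect; nearly all actives have a fitted effect of over 50% in size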
Target sequence (P10828 whole entry, looked up): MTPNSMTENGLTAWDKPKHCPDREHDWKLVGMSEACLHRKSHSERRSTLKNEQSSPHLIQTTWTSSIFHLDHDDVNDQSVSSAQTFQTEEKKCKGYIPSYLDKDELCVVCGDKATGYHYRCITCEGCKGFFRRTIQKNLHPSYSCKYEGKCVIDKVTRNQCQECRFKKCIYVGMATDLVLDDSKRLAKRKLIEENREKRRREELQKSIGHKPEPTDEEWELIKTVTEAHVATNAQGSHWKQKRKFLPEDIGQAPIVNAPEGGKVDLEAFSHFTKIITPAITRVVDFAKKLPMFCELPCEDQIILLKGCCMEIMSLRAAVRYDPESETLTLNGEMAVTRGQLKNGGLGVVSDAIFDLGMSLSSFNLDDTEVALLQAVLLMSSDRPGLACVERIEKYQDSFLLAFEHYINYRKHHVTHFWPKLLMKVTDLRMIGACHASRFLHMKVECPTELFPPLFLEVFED
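Assay buffer: 20 mM Tris-HCl, 100 mM NaCl, 10% glycerol, 1 mM EDTA, 0.01% NP-40, 1 mM DTT, 1 uM T3, 5% DMSO; TRb LBD 0.6 uM, Texas Red SRC2 20 nM; FP after 5 hr.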
CXXC DNA block: qHTS Fluorescence Polarization Assay for Inhibitors of MLL CXXC domain - DNA interaction. Histone-lysine N-methyltransferase 2A (Homo sapiens), Q03164. MLL-CXXC / FITC-HOXA9 DNA fluorescence polarization. Potency, µM (highest dose often 115 µM), inactives show at the top dose activity change, negative = inhibition, actives largely listed as inhibitors. 290,000 compounds, 0.037% hits. AID 2662, 2010; active = well fitted inhibition curve with a large enough effect in the polarisation, with a control signal flat, not every such curve was filed as active; inconclusive = small, poorly fitted or top-dose-only effect, or effect the other way, or a change in a side signal; inactive = no such curve, though single readings can be large or run the other way; the % refers to the polarisation; note: potency is the fitted concentration of half-maximal effect
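Fluorescence polarization: 7 uM MLL-CXXC (stock) preincubated 5 min with compounds, then 50 nM fluorescein-HOX-A9 DNA (stock) added; 30 min ambient. Buffer 50 mM Tris-HCl pH 7.5, 50 mM NaCl, 1 mM DTT, 0.05% BSA.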
Menin MLL FP TR: qHTS Assay for Inhibitors Targeting the Menin-MLL Interaction in MLL Related Leukemias: Competition With Texas Red Labeled MLL-derived Mutant Peptide; O00255; Menin + Texas Red MLL mutant peptide, fluorescence polarization; Potency, µM (highest dose often 61.6 µM), for the others: at the highest dose FP activity change, negative = inhibition, usual class: inhibitors; 270,000 compounds, 0.23% hits; AID 1768, 2009; active = well fitted inhibition curve with a large enough effect in the polarisation, with a control signal flat, not every such curve was filed as active; inconclusive = small, poorly fitted or top-dose-only effect, or effect the other way, or a change in a side signal; inactive = no such curve, though single readings can be large or run the other way; the % refers to the polarisation; note: potency is the fitted concentration of half-maximal effect; % of control where 0% means no effect
TexasRed fluor: Total Fluorescence Counterscreen for Inhibitors of the Interaction of Thyroid Hormone Receptor and Steroid Receptor Coregulator 2; AID 1479, 2009; Potency, µM (series often up to 106 µM), without a hit: at the top dose fluorescence change, negative = quenching; 280,000 compounds, 0.29% hits; TRb/SRC2 Texas Red total fluorescence interference; active = well fitted curve in either direction with a large enough effect; inconclusive = small, poorly fitted or top-dose-only effect; note: potency is the fitted concentration of half-maximal effect; % is set by controls: 0 for no effect and ±100 for the full control effect
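Human TRb ligand-binding domain at 0.6 uM with 20 nM Texas Red SRC2 peptide in Tris buffer containing 1 uM T3 and 5% DMSO, incubated with compound 5 h at ambient temperature. Total fluorescence (555/632 nm) calculated as parallel + 2 × perpendicular.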
Menin-MLL FL inh: qHTS Assay for Inhibitors Targeting the Menin-MLL Interaction in MLL Related Leukemias: Competition With Fluorescein Labeled MLL-derived Peptide; Fluorescence polarization, fluorescein-MLL peptide displacement from menin; FP activity change, % at 61.4 µM; 290,000 tested, under 10 active; active = well fitted curve in the direction sought with a large enough effect in the polarisation, not every such curve was filed as active; inconclusive = small, poorly fitted or top-dose-only effect, or effect the other way, or a change in a side signal; inactive = no such curve, though single readings can be large or run the other way; the % refers to the polarisation; note: % of control where 0% means no effect
RGS12 GoLoco inh-1: qHTS Assay for Inhibitors of RGS12 GoLoco Motif Activity (Red Fluorophore); Gai1:RGS12 GoLoco peptide FP, rhodamine, 10 min; Potency, µM (series often up to 61.6 µM), inactives show top-dose activity, negative = inhibition, hits mostly inhibitors; 230,000 compounds, 0.44% hits; active = well fitted inhibition curve with a large enough effect, not every such curve was filed as active; inactive = no such curve, though single readings can be large or run the other way; note: potency is the fitted concentration of half-maximal effect; % is set by controls: 0 for no effect and ±100 for the full control effect; nearly all actives have a fitted effect of over 30% in size
Target sequence (P63096 whole entry, looked up): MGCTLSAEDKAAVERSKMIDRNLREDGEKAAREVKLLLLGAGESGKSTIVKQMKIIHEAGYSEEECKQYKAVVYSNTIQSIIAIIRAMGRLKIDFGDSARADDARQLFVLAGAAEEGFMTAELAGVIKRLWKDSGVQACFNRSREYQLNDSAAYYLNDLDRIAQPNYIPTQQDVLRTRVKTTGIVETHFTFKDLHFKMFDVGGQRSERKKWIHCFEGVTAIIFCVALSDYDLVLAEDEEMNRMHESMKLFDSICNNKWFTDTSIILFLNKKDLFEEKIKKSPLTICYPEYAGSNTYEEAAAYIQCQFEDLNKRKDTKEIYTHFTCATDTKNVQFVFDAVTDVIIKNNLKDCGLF
RGS12 GoLoco inh-2: Confirmation qHTS Assay for Inhibitors of RGS12 GoLoco Motif Activity (Red Fluorophore) | shares compounds with RGS12 GoLoco inh-1 | Gai1/rhodamine-RGS12 GoLoco peptide fluorescence polarization | Potency, µM (doses to about 57.1 µM), inactives show at the highest dose activity, negative = inhibition, most hits filed as inhibitors | 110 compounds, 50% hits | AID 2390, 2010
MLL CXXC Fl: qHTS Fluorescence Polarization (FP) Assay for Inhibitors of MLL CXXC domain - DNA interaction: Fluorescein FP | shares compounds with CXXC DNA block | MLL CXXC-DNA binding, fluorescein FP | Potency, µM (series often up to 345 µM), for inactives: at the top dose activity change, negative = inhibition, hits mostly inhibitors | 200 compounds, 70% hits; note: potency is the fitted concentration of half-maximal effect; nearly all actives have a fitted effect of over 80% in size
MLL CXXC TxRed: qHTS Fluorescence Polarization (FP) Assay for Inhibitors of MLL CXXC domain - DNA interaction: Texas Red FP; shares compounds with CXXC DNA block; MLL CXXC-DNA binding, Texas Red fluorescence polarization; 200 compounds, 40% hits; Potency, µM (doses to about 345 µM), without a hit: at the top dose activity change, negative = inhibition, actives largely listed as inhibitors; AID 624161, 2012; note: potency is the fitted concentration of half-maximal effect; % is set by controls: 0 for no effect and ±100 for the full control effect; nearly all actives have a fitted effect of over 75% in size
MLL CXXC TRF: qHTS Fluorescence Polarization (FP) Assay for Inhibitors of MLL CXXC domain - DNA interaction: HTRF Assay; MLL CXXC-DNA binding, HTRF, biochemical; shares compounds with CXXC DNA block; 210 compounds, 30% hits; Potency, µM (top dose mostly 172 µM), without a hit: top-dose activity change, negative = inhibition, most hits filed as inhibitors; AID 624162, 2012; note: % is set by controls: 0 for no effect and ±100 for the full control effect; nearly all actives have a fitted effect of over 80% in size
An asterisk follows results filed as active; ? = inconclusive; . = no result shown; ! = not confirmed by another sample; [ ] = dose if it differs, or a comment. Shown are actives, neighbours in structure and some others; about 0.5% of the full set was active somewhere. Unless noted, calls come from the whole dose curve; as a rule, active = well fitted curve in the direction sought with a large enough effect; inconclusive = small, poorly fitted or top-dose-only effect, or another doubt; inactive = no such curve, though single readings can be large; an effect the other way counts as inactive or inconclusive.

SMILES	TRb SRC2 PPI	CXXC DNA block	Menin MLL FP TR	TexasRed fluor	Menin-MLL FL inh	RGS12 GoLoco inh-1	others
CC(=NC#N)N(C)Cc1ccc(Cl)nc1	-9.1%[201 µM]	.	.	-1.5%[201 µM]	.	.
CC(C)C[C@H]1C(=O)N2CCCC2[C@]2(O)O[C@](NC(=O)[C@@H]3C=C4c5cccc6[nH]cc(c56)CC4N(C)C3)(C(C)C)C(=O)N12 (some centres not stated)	-9.0%	?	?	28.3%	?	60.3%
C=C1C(O)(c2ccccc2)C2CC[N+]1(C)CC2 (configuration not stated)	-5.8%	14.0%	5.5%	-0.7%	3.6	10µM*	RGS12 GoLoco inh-2=?
COc1cc(OC)nc(Sc2cccc(Cl)c2C(=O)O)n1	4.9%[201 µM]	.	.	-1.0%[201 µM]	.	.
Cc1cc(OCC(=O)N[C@@H](Cc2ccccc2)C(=O)O)c2c3c(c(=O)oc2c1)CCCC3	.	-26.1%	3.5%	.	-0.6	.
CC(C)(c1ccccc1)c1cc(-n2nc3ccccc3n2)c(O)c(C(C)(C)c2ccccc2)c1	-1.8%[201 µM]	.	.	-3.7%[201 µM]	.	.
N[C@@H](Cc1ccc(O)cc1)C(=O)O	3.2%	4.4%	30.0%	0.0%	0.6	11.3%
Cc1cc(/C=C2\C(=O)NC(=O)N(c3cccc(F)c3)C2=O)c(C)n1-c1cc(C(=O)O)cc(C(=O)O)c1	-8.7%	15.8µM*	3.6%	3.1%	3.9	3.4%	MLL CXXC Fl=89.5µM*;MLL CXXC TxRed=?;MLL CXXC TRF=122µM*
O=C1NC(=O)N(c2ccccc2F)C(=O)/C1=C/c1ccc(Sc2nc3ccccc3[nH]2)o1	?	33.8%	?	44.7µM*[fluorescent]	?	-179.9%
C[C@H]1OC[C@@H](C[N+](C)(C)C)O1	6.8%	7.3%	1.1%	-0.3%	-1.2	3.98µM*
CN(C)C1C(=O)C(C(N)=O)=C(O)[C@@]2(O)C(=O)C3=C(O)c4c(O)cccc4[C@](C)(O)C3C(O)C12 (some centres not stated)	3.8%	.	-2.6%	-16.6%	?	-4.2%
N#CCNC(=O)c1cnccc1C(F)(F)F	-2.6%[201 µM]	.	.	-2.4%[201 µM]	.	.
CCCC[N+]12CCC(CC1)C(=C(c1ccccc1)c1ccccc1)C2	-3.1%	0.4%	-17.5%	0.7%	-0.1	7.94µM*	RGS12 GoLoco inh-2=15.8µM*
NCCc1cc(O)c(O)cc1O	39.8µM*!	6.0%	39.8µM*	4.1%	?	25.1µM*
CCSCCSP(=O)(OC)OC	0.3%[201 µM]	.	.	-0.5%[201 µM]	.	.
COc1ccc(CCN)cc1O	5.1%	9.2%	?	0.4%	-2.2	10.6%
O=C(NC(=O)c1c(F)cccc1F)Nc1ccc(Cl)c(Oc2ncc(C(F)(F)F)cc2Cl)c1	3.5%	3.2%	3.7%	-1.6%	-2.9	.
O=C(O)CCn1cc(C=C2C(=O)NC(=S)NC2=O)c(-c2ccccc2)n1	7.1%	31.6µM*	27.6%	-0.7%	1.9	28.2µM*	MLL CXXC Fl=4µM*;MLL CXXC TxRed=89.5µM*;MLL CXXC TRF=6.11µM*
CSC[C@H](NC(=O)COc1cc2c(c3oc(=O)c(C)c(C)c13)CCC(C)(C)O2)C(=O)O	.	?	-6.0%	.	1.3	.	MLL CXXC Fl=?;MLL CXXC TxRed=?;MLL CXXC TRF=15.8%
COc1cccc2c1C(=O)c1c(O)c3c(c(O)c1C2=O)C[C@@](O)(C(=O)CO)C[C@@H]3O[C@H]1C[C@H](N)[C@H](OC2CCCCO2)[C@H](C)O1 (some centres not stated)	.	63.1µM*	?	.	?	.	MLL CXXC Fl=35.6µM*;MLL CXXC TxRed=44.8µM*;MLL CXXC TRF=-32.9%
C[N+]12CCC(CC1)C(C#N)(N1CCOCC1)C2 (configuration not stated)	2.8%	16.1%	-1.9%	-1.0%	1.0	2.24µM*	RGS12 GoLoco inh-2=?
C[C@H]1CC[C@@]2(NC1)O[C@@H]1C[C@@H]3[C@@H]4CC=C5C[C@@H](O)CC[C@]5(C)[C@@H]4CC[C@]3(C)[C@H]1[C@@H]2C	.	.	.	.	.	3.5%[14.2 µM]
NC(Cc1cc(O)c(O)cc1O)C(=O)O (configuration not stated)	13.1%	?	?	11.2µM*[quencher]	?	14.1µM*	MLL CXXC Fl=17.9µM*;MLL CXXC TxRed=?;MLL CXXC TRF=30.6µM*
NC(N)=Nc1ccc2[nH]c3c(c2c1)C[C@@]1(O)[C@H]2Cc4ccc(O)c5c4[C@@]1(CCN2CC1CC1)[C@H]3O5	-1.8%	15.5%	2.4%	-2.5%	-3.3	2.82µM*	RGS12 GoLoco inh-2=7.94µM*
O=C1C(Cl)=C(Cl)C(=O)c2ccccc21	-8.2%[201 µM]	.	.	-9.3%[201 µM]	.	.
COc1ccc(/C=C2/C(=O)NC(=O)N(C3CCCCC3)C2=O)cc1CSc1ccccn1	-51.6%[53 µM]	?	?	0.5%[53 µM]	26.0	30.5%	MLL CXXC Fl=142µM*;MLL CXXC TxRed=142µM*;MLL CXXC TRF=76.9µM*
CCC(CO)NC(=O)[C@@H]1C=C2c3cccc4[nH]cc(c34)C[C@H]2N(C)C1 (some centres not stated)	2.3%	35.5µM*	-17.4%	-0.7%	?	-7.7%	MLL CXXC Fl=159µM*;MLL CXXC TxRed=?;MLL CXXC TRF=24.3%
CN(C)[C@@H]1C(=O)C(C(N)=O)=C(O)[C@@]2(O)C(=O)C3=C(O)c4c(O)cccc4[C@@](C)(O)[C@H]3[C@H](O)[C@@H]12	?	-6.7%	?	15.8µM*![quencher]	?	-33.0%
CN(C)C1C(=O)C(C(N)=O)C(=O)C2(O)C(=O)C3C(=O)c4c(O)cccc4C(C)(O)C3C(O)C12 (configuration not stated)	18.4%	-7.0%	?	28.2µM*[quencher]	?	-24.4%
O=C(O)c1ccccc1-c1c2cc(Br)c(=O)cc-2oc2[c]([Hg])c(O)c(Br)cc12	20µM*!	?	?	44.7µM*[fluorescent]	?	1.12µM*	MLL CXXC Fl=0.762µM*;MLL CXXC TxRed=135.6%[154 µM];MLL CXXC TRF=23.2µM*
